The source made the active and inactive calls.

In test [1] the test system is PRMT1 (protein arginine N-methyltransferase 1). The test can be described thus: small molecules binding arginine methyltransferase PRMT1 – biochemical, small-molecule microarray, 635 nm fluorescence, primary screen (AID 1088).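 Further: binding of Prmt1 protein to compounds spotted on small-molecule microarray slides.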 Particulars: higher = more signal.
Test [2] can be described thus: growth effects on S. cerevisiae YJM789 – YJM789 clinical isolate, OD600, 24 h, basal, primary screen (AID 1089).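 Further: growth of clinical yeast isolate S. cerevisiae YJM 789 seeded 1000 cells per well; test concentration not given here.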 Particulars: higher = more signal, called active from +8 up or from −8 down.
A short description of test [3]: S. pombe growth modifiers, basal conditions – strain 972, OD600, 24 h, no modulator, primary screen (AID 1090).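 Further: basal condition with compound alone and no growth modifier present; test concentration not given here.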 As to conditions: S. pombe 972 growth, higher = more signal, called active from +8 up or from −8 down.
Test [4] is described as follows: budding yeast growth modifiers under rapamycin – strain BY4716, OD600, 96 h, primary screen (AID 1091). Further: test concentration not given here. Particulars: S. cerevisiae BY4716 + rapamycin, higher = more signal, called active from +8 up or from −8 down.
In test [5] the target is Torsin-1A-interacting protein 2 (Homo sapiens) (UniProt Q8NFQ8). Description: small molecules binding lysate-expressed LULL1 – cell lysate, human LULL1 lysate, 635/667 nm fluorescence, primary screen (AID 1092).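 Further: probe is lysate of COS7 cells overexpressing human LULL1; score merges per-feature 667 nm fluorescence with signal-to-noise.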 Particulars: small-molecule microarray, hLULL1 lysate binding, 635 nm fluorescence; higher = more signal.
The nature of test [6]: optical density change of DRC41 E. coli – strain DRC41, OD650, 24 h, E. coli filamentation project, primary screen (AID 1093).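 Further: MC1000 strain lacking acrAB efflux and sulA so SOS filamentation is blocked; test concentration not given here.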 As to conditions: E. coli DRC41 growth, higher = more signal, called active from +8 up or from −8 down.
Test [7] in a line: probe aLefty2 binding to arrayed compounds – biochemical, biotinylated probe, 635/667 nm fluorescence, primary screen (AID 1094).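 Further: score merges spot fluorescence near 667 nm with spot signal-to-noise ratio.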 Particulars: small-molecule microarray, higher = more signal.
In test [8] the test system is Noggin (protein binding on small-molecule microarray). The test can be described thus: small molecules binding Noggin protein – biochemical, 635/667 nm fluorescence, primary screen (AID 1095).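 Further: score merges 667 nm feature fluorescence with signal to noise over triplicate slides.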 Particulars: 635 nm fluorescence, higher = more signal.
Test [9] has as its target Neurogenic locus notch homolog protein 3 (Homo sapiens) (UniProt Q9UM47). Description: small molecules binding NOTCH3 protein – biochemical, 635/667 nm fluorescence, primary screen (AID 1096). Particulars: small-molecule microarray, 635 nm fluorescence, higher = more signal.
A short description of test [10]: probe aEGFR binding to arrayed compounds – biochemical, biotinylated probe, 635/667 nm fluorescence, primary screen (AID 1097).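 Further: probe is a biotinylated anti-EGFR antibody binding compounds printed on slides; score combines fluorescence near 667 nm and signal to noise of each spot.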 Particulars: small-molecule microarray, higher = more signal.
Test [11] has as its system Plasmodium falciparum Sir2 (PF13_0152, Sir2A). Description: Plasmodium falciparum Sir2A binding compounds – biochemical, small-molecule microarray, 635 nm fluorescence, primary screen (AID 1098).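 Further: score merges spot fluorescence intensity with its signal-to-noise ratio.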 As to conditions: fluorescence 635 nm, higher = more signal.
A short description of test [12]: probe aDKK1 binding to arrayed compounds – biochemical, biotinylated probe, 635/667 nm fluorescence, primary screen (AID 1099).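 Further: score merges 667nm spot fluorescence with signal to noise across triplicate slides; reference of the scale not given here.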 Particulars: small-molecule microarray, higher = more signal.
Test [13] can be described thus: probe aCHRDL2 binding to arrayed compounds – biochemical, biotinylated probe, 635/667 nm fluorescence, primary screen (AID 1100). As to conditions: small-molecule microarray, higher = more signal.
Test [14] is described as follows: change in splice reporter luminescence, either direction, cell-based, HEK293, spliceosome inhibition project, primary screen (AID 1101).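 Further: HEK293 cells carrying a splicing-competent luciferase reporter gene; test concentration not given here.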 As to conditions: HEK293 splicing luciferase reporter, 24 h, higher = more signal, called active from +8 up or from −8 down. For orientation: In a reporter assay the amount or activity of a reporter protein is the signal.
The target in test [15] is Fibroblast growth factor 10 (Homo sapiens) (UniProt O15520). Description: compounds binding fibroblast growth factor 10 – biochemical, small-molecule microarray, 635 nm fluorescence, primary screen (AID 1102). Particulars: FGF10 binding, fluorescence 635 nm, higher = more signal.
Test [16] has as its system glycogen synthase kinase-3 (GSK3A per assay name; protocol says GSK3B). The test can be described thus: compounds binding glycogen synthase kinase-3 – biochemical, small-molecule microarray, 635 nm fluorescence, GSK3A, primary screen (AID 1103). Further: the record names both GSK3A and GSK3B. Particulars: fluorescence 635 nm, higher = more signal.
Test [17] deals with Epidermal growth factor receptor (Homo sapiens) (UniProt P00533). The test can be described thus: compounds binding epidermal growth factor receptor – biochemical, small-molecule microarray, 635 nm fluorescence, primary screen (AID 1104).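 Further: score merges 667 nm emission intensity with spot signal to noise over triplicate slides.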 Particulars: EGFR binding, higher = more signal.
Test [18] concerns the target Follistatin-related protein 3 (Homo sapiens) (UniProt O95633). Description: compounds binding follistatin-related protein 3 – biochemical, small-molecule microarray, 635 nm fluorescence, primary screen (AID 1105).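 Further: score merges emission near 667 nm and signal to noise per printed spot across three slides.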 Particulars: FSTL3 binding, higher = more signal.
Test [19] addresses Dickkopf-related protein 1 (Homo sapiens) (UniProt O94907). The test can be described thus: small molecules binding DKK1 protein – biochemical, small-molecule microarray, 635 nm fluorescence scan, primary screen (AID 1106).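 Further: score merges emission near 667 nm with signal to noise over three replicate slides.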 Particulars: higher = more signal.
In test [20] the test system is Inhibin beta A chain (activin A). Description: small molecules binding activin A – biochemical, small-molecule microarray, 635 nm fluorescence scan, primary screen (AID 1107).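 Further: mouse activin A protein probed at 4.33 µg/mL on printed slides; score merges bound-protein fluorescence near 667 nm with spot signal-to-noise.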 Particulars: INHBA, higher = more signal.

Neurogenic locus notch homolog protein 3 (Homo sapiens), sequence (Q9UM47 whole entry, looked up): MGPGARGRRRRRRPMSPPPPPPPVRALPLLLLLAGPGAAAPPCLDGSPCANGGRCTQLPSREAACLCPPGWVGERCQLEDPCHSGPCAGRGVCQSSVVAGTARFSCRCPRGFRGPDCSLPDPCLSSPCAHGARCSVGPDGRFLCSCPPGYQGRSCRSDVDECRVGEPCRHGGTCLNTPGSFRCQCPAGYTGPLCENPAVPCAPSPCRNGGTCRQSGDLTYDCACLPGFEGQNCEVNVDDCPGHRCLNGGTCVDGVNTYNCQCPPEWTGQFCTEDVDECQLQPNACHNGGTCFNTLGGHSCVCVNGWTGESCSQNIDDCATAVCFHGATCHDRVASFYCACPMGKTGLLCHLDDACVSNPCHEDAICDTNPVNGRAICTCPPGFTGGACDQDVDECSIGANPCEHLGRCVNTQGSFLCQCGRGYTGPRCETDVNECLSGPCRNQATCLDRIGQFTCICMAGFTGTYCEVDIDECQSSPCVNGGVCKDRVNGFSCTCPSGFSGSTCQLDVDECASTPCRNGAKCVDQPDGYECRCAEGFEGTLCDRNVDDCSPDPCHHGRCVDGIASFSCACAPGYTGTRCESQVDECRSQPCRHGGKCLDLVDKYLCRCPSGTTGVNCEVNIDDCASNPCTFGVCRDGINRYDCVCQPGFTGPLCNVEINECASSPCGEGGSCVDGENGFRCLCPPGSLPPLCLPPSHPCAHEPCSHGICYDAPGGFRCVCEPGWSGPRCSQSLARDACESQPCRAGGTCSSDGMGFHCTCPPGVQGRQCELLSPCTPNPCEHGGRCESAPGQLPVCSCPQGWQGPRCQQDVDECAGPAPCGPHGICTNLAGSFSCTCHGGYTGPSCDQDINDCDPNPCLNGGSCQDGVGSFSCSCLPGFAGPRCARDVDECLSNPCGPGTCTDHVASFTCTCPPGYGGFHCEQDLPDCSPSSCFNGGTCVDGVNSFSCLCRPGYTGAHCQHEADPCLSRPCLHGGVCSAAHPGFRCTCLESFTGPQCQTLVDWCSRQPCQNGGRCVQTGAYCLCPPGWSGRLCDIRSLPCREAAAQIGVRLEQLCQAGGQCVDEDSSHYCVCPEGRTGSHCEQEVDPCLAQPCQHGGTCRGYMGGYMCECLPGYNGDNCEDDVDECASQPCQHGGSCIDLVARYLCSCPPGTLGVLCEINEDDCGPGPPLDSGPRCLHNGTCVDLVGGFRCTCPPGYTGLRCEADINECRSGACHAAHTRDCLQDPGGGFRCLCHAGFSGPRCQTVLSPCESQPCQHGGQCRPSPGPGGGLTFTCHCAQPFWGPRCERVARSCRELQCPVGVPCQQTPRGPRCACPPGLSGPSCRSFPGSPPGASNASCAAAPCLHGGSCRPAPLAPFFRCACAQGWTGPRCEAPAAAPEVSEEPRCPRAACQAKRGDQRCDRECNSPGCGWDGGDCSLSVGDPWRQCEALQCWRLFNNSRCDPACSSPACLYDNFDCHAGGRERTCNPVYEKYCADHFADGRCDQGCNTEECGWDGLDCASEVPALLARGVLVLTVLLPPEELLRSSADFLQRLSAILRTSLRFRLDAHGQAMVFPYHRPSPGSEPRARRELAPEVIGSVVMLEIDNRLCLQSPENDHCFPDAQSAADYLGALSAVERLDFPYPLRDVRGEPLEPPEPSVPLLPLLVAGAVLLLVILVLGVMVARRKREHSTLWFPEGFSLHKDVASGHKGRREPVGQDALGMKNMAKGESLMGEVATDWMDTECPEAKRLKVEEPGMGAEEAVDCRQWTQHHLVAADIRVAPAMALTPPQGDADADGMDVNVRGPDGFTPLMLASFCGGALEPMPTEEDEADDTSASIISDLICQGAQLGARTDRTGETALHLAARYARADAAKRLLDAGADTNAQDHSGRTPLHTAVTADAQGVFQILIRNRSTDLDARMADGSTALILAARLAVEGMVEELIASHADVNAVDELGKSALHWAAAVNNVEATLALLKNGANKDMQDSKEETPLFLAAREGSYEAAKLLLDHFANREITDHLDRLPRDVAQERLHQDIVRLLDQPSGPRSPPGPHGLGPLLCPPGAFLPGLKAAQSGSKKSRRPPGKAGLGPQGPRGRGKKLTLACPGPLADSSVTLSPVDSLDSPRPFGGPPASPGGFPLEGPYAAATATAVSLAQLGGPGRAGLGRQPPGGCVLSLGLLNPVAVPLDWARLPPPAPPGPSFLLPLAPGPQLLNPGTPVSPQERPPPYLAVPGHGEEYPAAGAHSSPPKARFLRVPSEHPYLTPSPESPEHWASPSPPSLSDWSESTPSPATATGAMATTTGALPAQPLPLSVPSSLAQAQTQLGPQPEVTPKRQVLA
Torsin-1A-interacting protein 2 (Homo sapiens), sequence (Q8NFQ8 whole entry, looked up): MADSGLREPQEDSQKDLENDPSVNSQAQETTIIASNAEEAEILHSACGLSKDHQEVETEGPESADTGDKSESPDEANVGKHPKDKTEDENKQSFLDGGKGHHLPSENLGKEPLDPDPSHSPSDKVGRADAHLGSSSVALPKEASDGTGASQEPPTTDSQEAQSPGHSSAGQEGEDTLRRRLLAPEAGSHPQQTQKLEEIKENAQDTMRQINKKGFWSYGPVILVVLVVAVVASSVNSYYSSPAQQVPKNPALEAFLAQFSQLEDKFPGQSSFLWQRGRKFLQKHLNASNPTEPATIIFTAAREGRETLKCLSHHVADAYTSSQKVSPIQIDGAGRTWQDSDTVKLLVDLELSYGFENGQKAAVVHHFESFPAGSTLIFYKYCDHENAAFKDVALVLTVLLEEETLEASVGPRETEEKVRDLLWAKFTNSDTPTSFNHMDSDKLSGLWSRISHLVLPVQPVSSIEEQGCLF
Dickkopf-related protein 1 (Homo sapiens), sequence (O94907 whole entry, looked up): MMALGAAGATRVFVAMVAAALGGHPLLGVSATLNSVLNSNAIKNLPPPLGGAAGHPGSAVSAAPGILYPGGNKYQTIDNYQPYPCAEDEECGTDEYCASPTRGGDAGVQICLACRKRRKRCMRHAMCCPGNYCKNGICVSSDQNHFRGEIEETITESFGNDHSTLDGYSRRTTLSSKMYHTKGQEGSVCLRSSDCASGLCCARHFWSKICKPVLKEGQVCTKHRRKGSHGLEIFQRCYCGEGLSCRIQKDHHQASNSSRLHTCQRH
Epidermal growth factor receptor (Homo sapiens), sequence (P00533 whole entry, looked up): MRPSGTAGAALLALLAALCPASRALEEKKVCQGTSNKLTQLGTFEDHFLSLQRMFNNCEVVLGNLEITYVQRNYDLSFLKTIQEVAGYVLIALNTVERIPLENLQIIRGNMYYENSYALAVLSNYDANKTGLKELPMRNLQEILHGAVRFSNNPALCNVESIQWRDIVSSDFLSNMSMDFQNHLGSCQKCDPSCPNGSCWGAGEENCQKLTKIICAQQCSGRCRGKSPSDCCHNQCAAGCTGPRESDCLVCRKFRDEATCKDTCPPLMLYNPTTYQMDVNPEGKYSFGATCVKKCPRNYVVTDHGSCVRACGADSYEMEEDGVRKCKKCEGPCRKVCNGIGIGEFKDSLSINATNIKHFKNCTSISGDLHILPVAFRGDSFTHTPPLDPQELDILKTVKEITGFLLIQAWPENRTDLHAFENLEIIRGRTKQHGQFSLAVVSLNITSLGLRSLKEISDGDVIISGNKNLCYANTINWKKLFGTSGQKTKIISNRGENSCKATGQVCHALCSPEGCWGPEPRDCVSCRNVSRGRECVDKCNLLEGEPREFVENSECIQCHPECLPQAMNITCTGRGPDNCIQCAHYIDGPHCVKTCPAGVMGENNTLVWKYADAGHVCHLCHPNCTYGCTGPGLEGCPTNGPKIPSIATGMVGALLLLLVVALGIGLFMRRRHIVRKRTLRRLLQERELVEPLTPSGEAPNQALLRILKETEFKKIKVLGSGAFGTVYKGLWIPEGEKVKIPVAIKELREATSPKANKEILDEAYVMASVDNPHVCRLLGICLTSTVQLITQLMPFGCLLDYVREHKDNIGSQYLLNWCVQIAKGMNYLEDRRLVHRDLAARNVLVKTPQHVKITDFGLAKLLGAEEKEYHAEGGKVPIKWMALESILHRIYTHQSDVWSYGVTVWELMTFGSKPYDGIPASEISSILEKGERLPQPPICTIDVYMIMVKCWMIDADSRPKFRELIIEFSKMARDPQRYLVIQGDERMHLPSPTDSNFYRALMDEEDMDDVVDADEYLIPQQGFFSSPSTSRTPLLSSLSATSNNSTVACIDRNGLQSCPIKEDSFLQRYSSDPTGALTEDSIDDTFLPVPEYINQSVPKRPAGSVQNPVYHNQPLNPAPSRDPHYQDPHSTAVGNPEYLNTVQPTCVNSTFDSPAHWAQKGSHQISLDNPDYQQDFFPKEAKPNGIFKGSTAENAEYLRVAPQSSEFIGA
Fibroblast growth factor 10 (Homo sapiens), sequence (O15520 whole entry, looked up): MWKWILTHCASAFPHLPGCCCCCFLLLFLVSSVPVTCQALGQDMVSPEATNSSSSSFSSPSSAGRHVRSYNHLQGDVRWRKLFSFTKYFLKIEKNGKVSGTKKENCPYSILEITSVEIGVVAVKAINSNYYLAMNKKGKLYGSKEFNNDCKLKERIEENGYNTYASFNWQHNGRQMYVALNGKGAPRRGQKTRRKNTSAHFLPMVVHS
Follistatin-related protein 3 (Homo sapiens), sequence (O95633 whole entry, looked up): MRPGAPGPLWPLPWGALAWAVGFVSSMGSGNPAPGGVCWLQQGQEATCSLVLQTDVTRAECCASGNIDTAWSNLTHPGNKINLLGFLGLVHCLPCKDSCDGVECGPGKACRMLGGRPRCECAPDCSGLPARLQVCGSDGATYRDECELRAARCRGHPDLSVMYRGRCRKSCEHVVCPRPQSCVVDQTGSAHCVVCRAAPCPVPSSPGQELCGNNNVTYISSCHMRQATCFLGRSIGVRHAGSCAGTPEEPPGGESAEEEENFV

With `CO[C@@H](C(C)C)[C@@H](C)C1OC(=O)CC1O` (stereo not given in full), the composite z-score in test [1] is -0.255; in test [5], 0.338; in test [7], -0.161; in test [8] it was -0.614; in test [9], -0.716; in [10], -0.195. In addition, the composite z-score in test [11] was -0.595; in test [12], -0.148; in [13] it was -0.0917; in test [15], -0.114; in test [16], -0.051; in test [17], -0.57. The composite z-score was -0.552 in [18], -0.166 in test [19] and 0.253 in [20]. The z-score in [2] is 0.0031 (inactive); in test [3], 0.0183 (inactive); in [4], -0.582 (inactive); in [6], 0.457 (inactive); in [14], 0.94 (inactive).

Consider `O=C1[C@H]2[C@H]3[C@H](O)[C@H](O)CC(=NOC[C@@H](O)COCc4ccco4)[C@@H]3CC[C@H]2C(=O)N1c1cccc(Oc2ccccc2)c1`, for which the composite z-score in test [1] is -0.76; in test [5], -0.75; in [7] it was 0.0474; in test [8] it was 0.0054; in [9] it was -0.487; in [10], -0.156. The composite z-score in test [11] is -0.042; in [12], -0.334; in test [13], -0.885; in [15], -0.25; in test [16] it was -0.91; in [17] it was -0.094. Further, the results for the composite z-score in test [18], in [19] and in test [20] were -0.213, 0.461 and 0.831, respectively. Besides, the z-score in [2] was 0.321 (inactive); in test [3] it was -0.512 (inactive); in test [4] it was -0.86 (inactive); in test [6], 0.0129 (inactive); in [14], -0.33 (inactive).

In the case of `COC(=O)[C@H](Cc1ccccc1)NC(=O)[C@@H](C)CO`, the composite z-score stood at 1.41 in [1]; 0.738 in test [5]; 0.0498 in [7]; 0.441 in test [8]; 0.588 in test [9]; 0.169 in test [10]. The composite z-score is -0.535 in test [11]; 0.629 in [12]; 0.389 in test [13]; 0.477 in test [15]; 0.0595 in [16]; 0.651 in [17]. The composite z-score in test [18] is 1.03; in [19], 0.671; in [20], 1.1. The z-score in test [2] was -0.152 (inactive); in [3], -0.187 (inactive); in test [4], 0.22 (inactive); in test [6], -0.503 (inactive); in test [14], -1.36 (inactive).

Take `CO[C@H]1COC(=O)CCC[C@H](C)[C@@H](OC)COC(=O)CC=C[C@@H]1C`: the composite z-score is 0.411 in test [1]; -0.355 in test [5]; -0.0448 in test [7]; 0.409 in [8]; 0.0682 in test [9]; -0.0405 in test [10]. Further, the composite z-score was 0.981 in test [11]; -0.26 in test [12]; -0.811 in test [13]; 0.267 in test [15]; 0.278 in test [16]; 0.711 in [17]. Besides, the composite z-score in test [18] is 0.319; in test [19], 0.846; in [20], 0.691. Also, the z-score in test [2] was 0.0303 (inactive); in test [3], 0.197 (inactive); in test [4] it was -1.08 (inactive); in test [6] it was 0.556 (inactive); in [14], -1.05 (inactive).

Turning to `CC(=O)OC[C@H]1O[C@H](CC=NOCC[C@@H]2C=C[C@H](OC(C)=O)[C@@H](COC(C)=O)O2)C=C[C@@H]1OC(C)=O`, the composite z-score in test [1] came to 1.46; in test [5] it was 0.137; in [7] it was 0.0024; in [8] it was 0.772; in test [9] it was 0.757; in test [10], 0.0707. For the same compound, the composite z-score in test [11] was 0.892; in test [12], 0.771; in test [13] it was -0.752; in test [15], 1.08; in [16], 0.93; in test [17], 0.914. The composite z-score in [18] came to 0.716; in test [19], 0.864; in test [20], 0.103. For the same compound, the z-score is -0.996 (inactive) in test [2]; 0.526 (inactive) in [3]; -0.0043 (inactive) in [4]; 0.712 (inactive) in [6]; 0.525 (inactive) in test [14].

As to `O=C1C[C@@H](O)[C@@H](O)[C@@H]2[C@@H]3C(=O)N(Cc4ccccc4)C(=O)[C@@H]3CC[C@H]12`, the composite z-score in test [1] is -0.326; in [5], -0.14; in [7], -0.107; in [8] it was 0.497; in test [9], 0.545; in test [10], -0.0171. Further, the composite z-score is 0.465 in [11]; -0.0382 in test [12]; -0.506 in test [13]; 0.56 in test [15]; 0.331 in test [16]; 0.564 in [17]. Besides, the composite z-score in test [18] was found to be 0.643; in test [19] it was 0.608; in [20], 0.3. For the same compound, the z-score was 0.179 (inactive) in test [2]; -0.253 (inactive) in [3]; -0.138 (inactive) in test [4]; -0.188 (inactive) in test [6]; -0.0414 (inactive) in [14].

As to `CC(CCC(=O)OC[C@H]1O[C@H](C#Cc2ccccc2)C=C[C@@H]1Oc1ccc(C)cc1)=NOC(C)CN1CCCCc2nc(C)c(C)cc21` (stereo not given in full), the composite z-score is 0.479 in test [1]; 0.238 in test [5]; -0.0454 in test [7]; -0.0193 in test [8]; -0.171 in test [9]; -0.18 in [10]. For the same compound, the composite z-score is 0.508 in test [11]; -0.241 in test [12]; 0.159 in test [13]; 0.0616 in [15]; -0.555 in test [16]; -0.598 in test [17]. The composite z-score in [18] was -0.159; in test [19] it was 0.191; in test [20], 0.69. The z-score in test [2] was -0.167 (inactive); in test [3], -0.324 (inactive); in [4] it was -0.773 (inactive); in [6], 0.136 (inactive); in test [14], -0.176 (inactive).

On to `COC(=O)[C@H](C)NC(=O)CCC1CC(OC(=O)NCc2cccc3ccccc23)CC2(CCCC(COC(=O)NCCOc3ccccc3)O2)O1` (stereo not given in full), for which the composite z-score is 1.53 in test [1]; 2.21 in test [5]; -0.208 in [7]; 0.11 in test [8]; 0.377 in test [9]; -0.145 in test [10]. Also, the composite z-score in test [11] is 1.1; in [12], -0.357; in test [13], -0.413; in [15], 0.411; in [16], 0.526; in test [17] it was 0.148. Moreover, the results for the composite z-score in [18], in test [19] and in test [20] were 0.319, -0.303 and -0.143, respectively. For the same compound, the z-score was -0.534 (inactive) in test [2]; -0.231 (inactive) in test [3]; -0.576 (inactive) in test [4]; 0.544 (inactive) in test [6]; -0.834 (inactive) in test [14].

Consider `CC(C)(C)N1C(=O)[C@H]2[C@H]3[C@H](O)[C@H](O)CC(=NOC[C@@H](O)COCc4ccco4)[C@@H]3CC[C@H]2C1=O`, for which the composite z-score in [1] was -0.424; in [5] it was -0.238; in test [7] it was 0.16; in [8] it was 0.0106; in test [9] it was -0.589; in [10], -0.141. Further, the composite z-score is 0.34 in [11]; 0.774 in test [12]; 0.588 in [13]; 0.249 in test [15]; -0.332 in [16]; -0.144 in test [17]. The figures for the composite z-score in test [18], in [19] and in [20] were -0.248, -0.272 and 0.426, respectively. The z-score in test [2] is -0.0093 (inactive); in test [3], 0.257 (inactive); in [4] it was 0.498 (inactive); in test [6], 0.635 (inactive); in test [14], 0.369 (inactive).

Source of the values: PubChem BioAssay.
